From PubChem BioAssay
Only some compounds are listed: those with a hit (about 7.5% of all), similar ones and a draw of the others.
Gal4-VP16 FLuc – Gal4-VP16 reporter inhibition counter-screen. Drosophila S2 Gal4-VP16 UAS-luciferase, luminescence, 20 h. Potency, µM (titrated, usually from 53.6 µM), for the others: top-dose activity, negative = inhibition, actives largely listed as inhibitors. 310,000 tested, 3.5% active;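 also: Gal4-VP16 expression switched on by copper sulfate through the metallothionein promoter; potency is read from the fitted curve at half-maximal effect; nearly all actives have a fitted effect of over 50% in size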
RORg inh – blocks mouse ROR gamma transcriptional activity. Drosophila S2 Gal4-RORgamma UAS-luciferase reporter, 20 h. Potency, µM (top dose mostly 53.6 µM), inactives show at the top dose activity change, negative = inhibition, actives largely listed as inhibitors. AID 2551. 310,000 tested, 5.4% active; also: potency is read from the fitted curve at half-maximal effect; nearly all actives have a fitted effect of over 60% in size
Target sequence (P51450 whole entry, looked up, the tested form may be a part): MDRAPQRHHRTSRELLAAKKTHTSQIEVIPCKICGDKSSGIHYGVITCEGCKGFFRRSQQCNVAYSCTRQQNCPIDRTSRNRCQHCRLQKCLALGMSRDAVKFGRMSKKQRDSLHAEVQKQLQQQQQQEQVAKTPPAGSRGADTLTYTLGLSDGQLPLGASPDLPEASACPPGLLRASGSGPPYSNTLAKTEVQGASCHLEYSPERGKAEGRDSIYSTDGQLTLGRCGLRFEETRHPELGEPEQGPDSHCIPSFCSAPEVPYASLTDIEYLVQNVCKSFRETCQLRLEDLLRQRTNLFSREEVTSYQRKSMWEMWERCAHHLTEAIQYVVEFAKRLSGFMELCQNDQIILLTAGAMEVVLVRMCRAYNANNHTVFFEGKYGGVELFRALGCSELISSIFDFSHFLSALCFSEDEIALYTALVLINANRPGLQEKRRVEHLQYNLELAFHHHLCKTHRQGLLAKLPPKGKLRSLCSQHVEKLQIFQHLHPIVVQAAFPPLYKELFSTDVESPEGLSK
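Drosophila Schneider cells stably carrying a metallothionein-driven Gal4 DBD–ROR gamma fusion and a UAS-Photinus luciferase reporter were exposed to compound for 1 hr, then induced with copper sulfate (700 uM final) for 20 hr at ambient temperature before luminescence reading.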
TSHR antagonist – antagonists of human thyroid stimulating hormone receptor; TSHR-expressing cells, TSH-stimulated cAMP HTRF, 2 h; active compounds read low; activity change, negative = inhibition, % at 11.5 µM; AID 504810; 330,000 tested, 0.2% active; P16473;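 active = activity change below a set negative limit, meaning inhibition stronger than a set level, cut at about -70% in these data; inconclusive = activity change between two set negative limits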
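Freshly harvested TSHR cells receive pin-tooled compound, then EC80 TSH at 4nM final. After 2 hours at 37 deg C, antibody in lysis buffer and cAMP-d2 are added; 30 minutes at ambient temperature precede the HTRF read.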
ELG1 repair inh – ELG1-dependent DNA repair inhibition; HEK293T ELG1-luciferase reporter, luminescence, 16 h; DNA damage induced by 5-fluorouridine; Potency, µM (doses to about 46.1 µM), for the others: at the top dose activity change, negative = inhibition, actives largely listed as inhibitors; 330,000 tested, 2.3% active; AID 504467; also: potency is read from the fitted curve at half-maximal effect; nearly all actives have a fitted effect of over 55% in size
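HEK293T cells expressing luciferase-tagged ELG1 (2,000/well) received 5-Fluorouridine plus compound or DMSO for 16 hr at 37 °C. Luciferase was read by ONE-Glo luminescence after 30 min at room temperature.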
B2AR arrestin – agonists driving beta-arrestin recruitment to human beta2-adrenergic receptor. Potency, µM (doses to about 46.1 µM), without a hit: at the top dose activation, usual class: activators. beta-arrestin recruitment to beta2AR, cell-based reporter. 330,000 tested, 0.02% active. P07550. AID 492947;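 also: potency is read from the fitted curve at half-maximal effect; 0% = DMSO controls and full agonism = EC100 isoproterenol or metaproterenol; nearly all actives have a fitted effect of over 65% in size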
The depositor's hits bear a star; ? = inconclusive; nt = no result shown; [ ] = another dose, or the depositor's remark. Unless noted, calls follow the shape of the dose curve; as a rule, active = well fitted curve in the direction sought with a large enough effect; inconclusive = small, poorly fitted or top-dose-only effect, or another doubt; inactive = no such curve, though single readings can be large; an effect the other way counts as inactive or inconclusive. Unless noted, % is scaled to controls: 0 for no effect and ±100 for the full control effect.

SMILES	Gal4-VP16 FLuc	RORg inh	TSHR antagonist	ELG1 repair inh	B2AR arrestin
O=[N+]([O-])c1cc(N=Nc2ccc3ccccc3c2)ccc1O	-28%	4%[1.91 µM]	-27	?	1%
CCCNC(=O)c1c(N)n(-c2cccc(OC)c2)c2nc3ccccc3nc12	-20%	42%	0	16µM*	0%
O=C(NCc1cccnc1)/C(=C\c1ccc(-c2cccc(Cl)c2)o1)S(=O)(=O)c1ccccc1	13µM*	?	-20	16µM*	-1%
Cc1cc(NC(=O)/C=C/c2ccccc2Cl)n(-c2nc3ccccc3[nH]2)n1	1.3µM*	1.8µM*	4	?	0%
CC(=O)Nc1ccc(N(C(=O)CNC(=O)c2cccs2)C(C(=O)NC(C)(C)C)c2ccccc2)cc1 (centres undefined)	0%	7%	0	2%	0%
CC(C)c1ccc2[nH]c3c(c2c1)CCC/C3=N\NC(=O)c1ccncc1	5µM*	0.89µM*	5	18µM*	0%
CCCOc1ccc(C(=O)NNC(=S)NC(=O)c2ccccc2[N+](=O)[O-])cc1	20µM*	18µM*	-1	?	5%
Cc1ccccc1OCC(=O)Nc1nc2ccccc2[nH]1	?	7.1µM*	3	?	0%
O[C@@H]1CO[C@H]2[C@@H]1OC[C@@H]2O	-10%	-1%	nt	nt	nt
O=C(N/C(=C\c1ccco1)C(=O)N1CCOCC1)c1ccccc1Cl	-2%	-4%	-9	0%	0%
CC(C)(Oc1ccc([C@@H]2CC2(Cl)Cl)cc1)C(=O)O	5%[17 µM]	2%[16.9 µM]	nt	nt	nt
CCOc1cccc(C(=O)NC(=S)Nc2cccnc2)c1	?	14µM*	-3	?	0%
CN1C(=O)C2(C(C#N)=C(N)N(c3cc(Cl)cc(Cl)c3)C3=C2C(=O)CCC3)c2ccccc21 (centres undefined)	1%	-8%	4	10µM*	0%
CC(=O)N1CCN(S(=O)(=O)c2ccc3c(c2)CC(=O)N3)CC1	nt	nt	24	11%	0%
O=C(Nc1ncnc2sc3c(c12)CCCCC3)c1ccc(F)cc1	13µM*	7.1µM*	-10	?	-1%
Cn1c(SCC(=O)c2ccccc2F)nnc1C1CC1	11µM*	?	-3	?	9%
Cc1ccc2[nH]c(=O)c(C3C(C#N)=C(N)Oc4c3ccc3cccnc43)cc2c1 (centres undefined)	-1%	-6%	1	?	0%
Cc1ccccc1NC(=S)NC1CCCC1	8.9µM*	7.9µM*	12	0%	0%
CC(C)C[C@H](NC(=O)c1[nH]cnc1C(=O)N[C@@H](C)C(=O)OCc1ccccc1)C(=O)OCc1ccccc1	nt	nt	-2	-15%	-1%
CCCCC(=O)N1CCN(c2nc3ccc(OCC)cc3s2)CC1	-9%	3%	-5	1%	0%
Cc1nc2[nH]c(=O)[nH]c(=O)c2[nH]1	-6%	-4%	nt	nt	nt
CC1=CC(=C2C(=O)c3ccccc3C2=O)C=C(C)N1C	-4%	-7%	2	?	0%
O=C(COc1ccc2c(c1)oc(=O)c1ccccc12)NC(Cc1ccc(Cl)cc1)C(=O)O (centres undefined)	-3%	20%	13	-15%	0%
O=C(NCc1ccco1)c1ccc2nc3sc4c(c3c(=O)n2c1)CCCC4	?	4.5µM*	11	-3%	7%
CC(=O)c1c(N2CCN(Cc3ccccc3)CC2)[nH]c(-c2ccccc2)nc1=S	?	14µM*	-14	6%	-1%
SMILES	Gal4-VP16 FLuc	RORg inh	TSHR antagonist	ELG1 repair inh	B2AR arrestin
COc1ccc(CN(CCC#N)C(=S)NC(=O)c2ccccc2)cc1	0.56µM*	0.32µM*	-6	1%	?
COCC(=O)OC/C(O)=C(\C#N)c1nc2ccccc2[nH]1	2.8µM*	?	-7	?	5%
Cc1ccc(O)c(Sc2cc(C)ccc2O)c1	13µM*	?	4	-16%	0%
CCN(CC)CCn1c(NCc2ccc(C)o2)nc2ccccc21	3%	0.5µM*	-3	-22%	0%
COc1cccc(CNc2ccc3nc(-c4ccc(N)cc4)c(OC)n3n2)c1	-11%	?	nt	nt	nt
CC(C)c1ccc(NC(=S)N2CCCC(c3ccc(F)cc3)=N2)cc1	-12%	11µM*	-10	-4%	-1%
O=C(O)Cn1c(SCCOc2ccc(Cl)cc2)nc2ccccc21	-14%	-27%	-20	-5%	0%
O=C(CCN1C(=O)S/C(=C\c2cccs2)C1=O)NC1=NCCS1	18µM*	?	1	16%	1%
CC(C)c1ccc(NC2CCCN(C(=O)c3ccoc3)C2)cc1 (centres undefined)	-25%	10%	-3	8%	1%
Nc1cccc(-n2nncc2-c2ccc(Cl)cc2)c1	-13%	-1%	-10	-18%	3%
Cc1csc(=O)n1CCC(=O)OCc1nnc(-c2ccc(Cl)cc2)o1	nt	nt	-9	?	0%
Cc1ccccc1S(=O)(=O)Cc1ccc(C(=O)NC2CCCCC2)o1	13%	8%	-9	1%	0%
CCOc1ccc2nc(N/C(N)=N/C(=S)Nc3ccc(OC)cc3)nc(C)c2c1	?	1.6µM*	-1	?	0%
Cc1cc(C(=O)COC(=O)c2ccc[nH]c2=O)c(C)n1-c1ccccc1	0.45µM*	13µM*	-2	?	-1%
Cn1nccc1C(=O)N/N=C/c1c(O)ccc2ccccc12	2.8µM*	3.2µM*	-9	?	-1%
COc1ccccc1Nc1nnc(SCc2nnc(-c3cc(OC)c(OC)c(OC)c3)o2)s1	20%	36%	-7	6.5µM*	0%
CC(C)=CCC/C(C)=C/CC/C(C)=C/CC/C(C)=C/C(=O)O	-2%	7%	nt	nt	nt
Cc1ccc(-c2csc(NCCn3c(C)nc4cc(C(F)(F)F)ccc43)n2)cc1	nt	nt	-17	3%	0%
CCNc1nc(CSc2ccccc2)nc2sc(C)c(C)c12	5µM*	5.6µM*	-21	-9%	0%
Cc1ccccc1NCc1ccc(O)c2ncccc12	11µM*	11µM*	-9	-3%	1%
COc1ccccc1/C=C/C=N/n1c(-c2ccc(Cl)cc2)n[nH]c1=S	-10%	-28%	5	?	0%
CC[C@H](C)[C@H](NC(=O)[C@H](CCC(=O)O)NC(=O)[C@H](CO)NC(=O)[C@@H](NC(=O)[C@H](C)N)C(C)C)C(=O)N[C@@H](CCC(N)=O)C(=O)N[C@@H](CC(C)C)C(=O)N[C@@H](CCSC)C(=O)N[C@@H](Cc1cnc[nH]1)C(=O)N[C@@H](CC(N)=O)C(=O)N[C@@H](CC(C)C)C(=O)NCC(=O)N[C@@H](CCCCN)C(=O)N[C@@H](Cc1cnc[nH]1)C(=O)N[C@@H](CC(C)C)C(=O)N[C@@H](C)C(=O)N[C@@H](CO)C(=O)N[C@H](C(=O)N[C@@H](CCC(=O)O)C(=O)N[C@@H](CCCNC(=N)N)C(=O)N[C@@H](CCSC)C(=O)N[C@@H](CCC(N)=O)C(=O)N[C@@H](Cc1c[nH]c2ccccc12)C(=O)N[C@@H](CC(C)C)C(=O)N[C@@H](CCCNC(=N)N)C(=O)N[C@@H](CCCCN)C(=O)N[C@@H](CCCCN)C(=O)N[C@@H](CC(C)C)C(=O)N[C@@H](CCC(N)=O)C(=O)N[C@@H](CC(=O)O)C(=O)N[C@H](C(=O)N[C@@H](Cc1cnc[nH]1)C(=O)N[C@@H](CC(N)=O)C(=O)N[C@@H](Cc1ccccc1)C(=O)O)C(C)C)C(C)C	4%	21%	nt	nt	nt
OCC(CO)(CBr)CBr	-19%	7%	nt	nt	nt
N#Cc1ccc(NC(=O)c2cc(-c3cccs3)on2)cc1	-2%	2%	-11	-6%	0%
COc1ccc(-n2nc(C(=O)O)c3ccccc3c2=O)c(OC)c1	-7%	-1%	5	11%	2%
Cc1cccc(S(=O)(=O)Nc2ccc(-c3nc4ccc(C)cc4s3)cc2)c1	-25%	5.6µM*	-7	?	8%
